# Results published in PubChem BioAssay.
# Values joined by “and” are separate entries in the source; they are usually repeats but may differ in a detail not shown here. Equal entries are not always repeated. For some of these results: Measured potencies and affinities stand elsewhere. Active and inactive are the calls of the source. Rule as the data show it, unless noted: active = parasite load remaining mostly below about 12% (no sharp cut-off); inactive = mostly above about 10%.
# What was measured:
# [1] = liver-stage malaria parasite growth inhibition, primary screen, cell-based, HepG2, luciferase luminescence, HepG2 viability (AID 624349);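 also: 100% = mean of DMSO negative control wells on the same plate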; settings: P. berghei liver stage in HepG2, luciferase luminescence, concentration not given here; parasite load remaining: stronger effect = lower value; viability: measured here: HepG2 viability without parasites
# [2] = molecular target: 6-phosphogluconate dehydrogenase, decarboxylating (Homo sapiens) (UniProt P52209); assay: 6PGD enzyme inhibitors, primary screen, biochemical, human, recombinant enzyme, NADPH absorbance (AID 1159550;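 active = at least 20% inhibition of 6-phosphogluconate dehydrogenase activity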); settings: recombinant 6PGD, NADPH absorbance 341 nm; at 10 µM; stronger effect = higher value
# 6-phosphogluconate dehydrogenase, decarboxylating (Homo sapiens), sequence (P52209 whole entry, looked up): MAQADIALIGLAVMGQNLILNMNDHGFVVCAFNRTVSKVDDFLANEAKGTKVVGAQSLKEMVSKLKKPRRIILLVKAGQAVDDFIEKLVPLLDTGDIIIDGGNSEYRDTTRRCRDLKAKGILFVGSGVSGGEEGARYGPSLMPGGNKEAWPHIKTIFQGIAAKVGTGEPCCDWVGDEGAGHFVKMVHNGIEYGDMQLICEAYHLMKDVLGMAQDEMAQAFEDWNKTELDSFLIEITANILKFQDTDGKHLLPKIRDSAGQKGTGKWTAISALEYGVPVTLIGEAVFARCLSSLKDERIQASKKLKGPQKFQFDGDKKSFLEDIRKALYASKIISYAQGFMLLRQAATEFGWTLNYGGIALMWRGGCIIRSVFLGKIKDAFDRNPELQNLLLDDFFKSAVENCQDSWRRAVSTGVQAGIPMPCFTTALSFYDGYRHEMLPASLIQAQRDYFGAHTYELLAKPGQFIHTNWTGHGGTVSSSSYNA
# [3] = differential killing of epithelial or mesenchymal cells, primary screen, imaging, PC-3E GFP, TEM4-18 mCherry, co-culture (AID 1345086;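 active = compounds killing one labelled cell type while sparing the other, by normalised counts and ratio limits, not self-fluorescent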;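 as to all read-outs here: cells exposed to compound for 72 h before imaging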;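 as to red/green cell ratio (normalised): normalised mesenchymal count divided by normalised epithelial count so high means epithelial killing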); settings: imaging cell counts, at 1 µM; for red/green cell ratio (normalised): actives lie on both sides, counts scaled to control wells, 1 = unselective
# [4] = sensitizers of A549 cells to miR-34 induction, primary screen, imaging, A549 dox-inducible miR-34, nuclei and caspase counts (AID 1347080;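 active = compounds whose cell count with miR-34 switched on is under 0.7 times the count with it off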); settings: A549 miR-34 inducible, Hoechst nuclei count, 48 h
# [5] = polyglutamine-triggered caspase-3 activation inhibitors, cell-based (AID 1583); settings: polyglutamine-induced caspase-3 activation, cell assay; stronger effect = higher value;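 tested at 10 µM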
# [6] = suppressors of polyQ aggregation in yeast, 75Q-TubU reporter (AID 1593); settings: Yeast 75Q polyglutamine aggregation reporter
# [7] = rescue of polyQ-huntingtin neuronal dysfunction in worms, whole organism, C. elegans mechanosensory neurons, N-terminal huntingtin (AID 1599); settings: touch response, stronger effect = higher value
# [8] = inhibitors of mitochondrial cytochrome c release, biochemical, purified mitochondria (AID 1603); settings: stronger effect = lower value;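 also: mouse liver mitochondria challenged with calcium chloride; signal normalized to the plate average as 100%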
# [9] = inhibitors of polyQ protein aggregation (AID 1604); settings: polyglutamine-induced protein aggregation inhibition assay; stronger effect = higher value; tested at 2.5 µM
# [10] = enhancers of glutamate uptake in motor neurons, MN-1 cell line (AID 1612); settings: MN-1 motor neuron cells, stronger effect = higher value;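 also: tested at 1 µM final; 0% = mean of DMSO vehicle wells on each plate; positive means more glutamate uptake than control and negative means less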
# [11] = reducers of polyQ inclusions in PC12 cells, cell-based, NGF-treated PC12, GFPQ80 (AID 1614); settings: PC12 NGF-treated GFP-polyQ80 inclusion reduction;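 also: lower means fewer inclusions and 0 means no inclusions at all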
# [12] = suppressors of polyglutamine aggregation in yeast, 75Q-TubH (AID 1616); settings: S. cerevisiae 75Q-TubH polyglutamine aggregation suppression; stronger effect = higher value
# [13] = molecular target: NAD(+) hydrolase SARM1 (Homo sapiens) (UniProt Q6SZW1); assay: SARM1 TIR NADase inhibitors, cell lysate, NAD-Glo luminescence (AID 1508614;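 active = compound whose remaining NAD level is above about 45 nM, limit read from the data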;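 also: higher remaining NAD means stronger inhibition of SARM1 NADase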); settings: SAM-TIR HEK293T lysate NADase, at 1 µM, stronger effect = higher value
# NAD(+) hydrolase SARM1 (Homo sapiens), sequence (Q6SZW1 whole entry, looked up, the tested form may be a part): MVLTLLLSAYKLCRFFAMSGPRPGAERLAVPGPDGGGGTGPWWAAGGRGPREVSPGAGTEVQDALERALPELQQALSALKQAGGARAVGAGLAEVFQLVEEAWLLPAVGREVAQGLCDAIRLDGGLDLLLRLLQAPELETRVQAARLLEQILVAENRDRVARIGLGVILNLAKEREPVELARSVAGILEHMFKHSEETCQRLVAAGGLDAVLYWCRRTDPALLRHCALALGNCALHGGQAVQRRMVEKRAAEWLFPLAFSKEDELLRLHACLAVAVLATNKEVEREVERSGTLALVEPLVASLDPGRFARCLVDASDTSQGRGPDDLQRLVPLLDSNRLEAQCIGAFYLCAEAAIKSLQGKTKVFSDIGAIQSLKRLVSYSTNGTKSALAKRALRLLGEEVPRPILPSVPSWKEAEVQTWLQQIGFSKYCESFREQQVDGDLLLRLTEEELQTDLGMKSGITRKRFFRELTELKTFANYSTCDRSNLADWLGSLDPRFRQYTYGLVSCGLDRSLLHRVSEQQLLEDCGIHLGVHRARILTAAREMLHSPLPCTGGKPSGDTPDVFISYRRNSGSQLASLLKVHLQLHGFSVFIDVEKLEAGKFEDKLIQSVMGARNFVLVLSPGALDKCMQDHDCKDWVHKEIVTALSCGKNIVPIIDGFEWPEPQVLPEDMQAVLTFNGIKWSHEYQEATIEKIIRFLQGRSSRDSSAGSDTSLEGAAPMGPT
# [14] = molecular target: Mitogen-activated protein kinase 7 (Homo sapiens) (UniProt Q13164); assay: ERK5 transactivation activators in reporter cells, primary screen, cell-based, HTS (AID 1508626;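 active = luciferase signal above three times the same-plate solvent-only control wells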;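 also: luciferase driven by Gal4-ERK5 fusion binding five Gal4 sites before minimal TATA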); settings: HeLa Gal4-ERK5 transactivation, 18 h, at 5 µM, stronger effect = higher value
# Mitogen-activated protein kinase 7 (Homo sapiens), sequence (Q13164 whole entry, looked up, the tested form may be a part): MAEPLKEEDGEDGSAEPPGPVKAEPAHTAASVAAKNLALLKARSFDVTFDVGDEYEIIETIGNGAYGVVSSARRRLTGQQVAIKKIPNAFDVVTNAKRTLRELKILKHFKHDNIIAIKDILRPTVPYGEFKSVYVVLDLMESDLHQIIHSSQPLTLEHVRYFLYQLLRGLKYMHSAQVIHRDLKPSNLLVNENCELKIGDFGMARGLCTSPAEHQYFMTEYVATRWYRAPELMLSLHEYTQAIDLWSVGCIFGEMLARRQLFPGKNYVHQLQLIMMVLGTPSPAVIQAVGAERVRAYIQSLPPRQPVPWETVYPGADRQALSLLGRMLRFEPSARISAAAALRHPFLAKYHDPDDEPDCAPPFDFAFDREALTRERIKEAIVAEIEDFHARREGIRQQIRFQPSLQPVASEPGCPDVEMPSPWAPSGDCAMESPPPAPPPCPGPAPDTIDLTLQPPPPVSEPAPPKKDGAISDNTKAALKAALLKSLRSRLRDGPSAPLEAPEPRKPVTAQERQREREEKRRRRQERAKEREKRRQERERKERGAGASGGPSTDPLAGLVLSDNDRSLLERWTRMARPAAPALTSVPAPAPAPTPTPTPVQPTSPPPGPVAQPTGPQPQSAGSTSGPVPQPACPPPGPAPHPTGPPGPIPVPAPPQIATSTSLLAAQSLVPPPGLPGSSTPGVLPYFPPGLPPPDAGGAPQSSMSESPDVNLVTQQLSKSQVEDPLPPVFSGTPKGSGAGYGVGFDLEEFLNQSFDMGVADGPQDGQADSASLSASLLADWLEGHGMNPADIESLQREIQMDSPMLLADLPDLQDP
# [15] = viability rescue of complex I mutant cybrids, primary screen, cell-based, galactose medium, ATP luminescence (AID 1645843;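 active = z-score of at least 1.8 in each of two replicates, scored against plate mean and spread of sample wells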;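 also: positive z means more ATP and so rescue of galactose-driven cybrid death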); settings: complex I mutant cybrid cells, 72 h, stronger effect = higher value
# [16] = measured here: epithelial PC-3E GFP cell survival
# [17] = measured here: mesenchymal TEM4-18 mCherry cell survival
# [18] = stronger effect = lower value, cell number ratio, induced over uninduced
# [19] = measured here: relative caspase fold change +Dox/-Dox
# [20] = measured here: total cells with miR-34 induction, stronger effect = lower value
# [21] = measured here: total cells without miR-34 induction
structure (smiles),measurement,setting,value
C=Cc1c(C)/c2[n-]/c1=C\c1[n-]c(c(CC)c1C)/C=c1\[n-]c3c(c1C)C(=O)C(C(=O)[O-])C=3c1[n-]c(c(C)c1CCC(=O)[O-])\C=2.[Cu].[Na+].[Na+] (stereo not drawn),parasite load remaining,[1],101% (inactive) and 38.1% (inactive)
same,viability,[1],71.3% and 170%
same,inhibition,[2],37.8% (active)
same,red/green cell ratio (normalised),[3],0.85 (inactive)
same,normalised cell number,[3]; [16],1.03
same,normalised cell number,[3]; [17],0.87
same,fold change,[4]; [18],0.937 (inactive)
same,fold change,[4]; [19],2.82
same,cell count,[4]; [20],11500
same,cell count,[4]; [21],12300
NC(N)=O,inhibition,[5],5.74%
same,score,[6],1.17
same,rescue above control,[7],4.79
same,cytochrome c release ratio,[8],1.04
same,inhibition of aggregation,[9],43.7%
same,glutamate uptake change,[10],-1.11%
same,inclusion score,[11],2
same,aggregation suppression score,[12],1.21
same,parasite load remaining,[1],107% (inactive) and 54.8% (inactive)
same,viability,[1],72.7% and 99.5%
same,inhibition,[2],-2.6% (inactive)
same,red/green cell ratio (normalised),[3],0.95 (inactive)
same,normalised cell number,[3]; [16],1.22
same,normalised cell number,[3]; [17],1.16
same,fold change,[4]; [18],0.93 (inactive)
same,fold change,[4]; [19],2.44
same,cell count,[4]; [20],12300
same,cell count,[4]; [21],13300
same,remaining NAD,[13],10 nM (inactive)
same,luciferase signal,[14],52 AU (inactive)
CN1C(CC(=O)c2ccccc2)CCCC1CC(O)c1ccccc1 (stereo not drawn),inhibition,[5],17.8%
same,score,[6],1.4
same,rescue above control,[7],-4.31
same,cytochrome c release ratio,[8],0.5
same,inhibition of aggregation,[9],65.4%
same,glutamate uptake change,[10],3.53%
same,inclusion score,[11],2
same,aggregation suppression score,[12],1.27
same,parasite load remaining,[1],97.3% (inactive)
same,viability,[1],69.7%
same,inhibition,[2],-10.3% (inactive)
same,red/green cell ratio (normalised),[3],1.04 (inactive)
same,normalised cell number,[3]; [16],0.88
same,normalised cell number,[3]; [17],0.92
same,fold change,[4]; [18],0.965 (inactive)
same,fold change,[4]; [19],1.77
same,cell count,[4]; [20],10200
same,cell count,[4]; [21],10600
same,remaining NAD,[13],10 nM (inactive)
same,luciferase signal,[14],268 AU (active)
same,z-score,[15],0.16 (inactive)
CCOC(=O)CCC(=O)O[C@H]1[C@H](O[C@@H]2[C@@H](C)[C@H](O[C@H]3C[C@@](C)(OC)[C@@H](O)[C@H](C)O3)[C@@H](C)C(=O)O[C@H](CC)[C@@](C)(O)[C@H](O)[C@@H](C)C(=O)[C@H](C)C[C@@]2(C)O)O[C@H](C)C[C@@H]1N(C)C,inhibition,[5],26.4%
same,score,[6],1.27
same,rescue above control,[7],16.6
same,cytochrome c release ratio,[8],1.72
same,inhibition of aggregation,[9],47.5%
same,glutamate uptake change,[10],-6.79%
same,inclusion score,[11],2
same,aggregation suppression score,[12],1.2
same,parasite load remaining,[1],61.8% (inactive)
same,viability,[1],170%
same,inhibition,[2],-8.96% (inactive)
same,red/green cell ratio (normalised),[3],1.11 (inactive)
same,normalised cell number,[3]; [16],1.38
same,normalised cell number,[3]; [17],1.54
same,fold change,[4]; [18],0.87 (inactive)
same,fold change,[4]; [19],1.05
same,cell count,[4]; [20],11100
same,cell count,[4]; [21],12700
same,remaining NAD,[13],10 nM (inactive)
same,luciferase signal,[14],208 AU (inactive)
CC(C)c1nc(N(C)S(C)(=O)=O)nc(-c2ccc(F)cc2)c1/C=C/[C@@H](O)C[C@@H](O)CC(=O)O,parasite load remaining,[1],73.5% (inactive) and 60.1% (inactive)
same,viability,[1],86.4% and 101%
same,inhibition,[2],1.44% (inactive)
same,red/green cell ratio (normalised),[3],0.94 (inactive)
same,normalised cell number,[3]; [16],1.08
same,normalised cell number,[3]; [17],1.02
same,fold change,[4]; [18],0.858 (inactive)
same,fold change,[4]; [19],2.33
same,cell count,[4]; [20],12000
same,cell count,[4]; [21],13900
same,remaining NAD,[13],10 nM (inactive)
same,luciferase signal,[14],48 AU (inactive)
C1CNCCN1,inhibition,[5],15.3%
same,score,[6],1.95
same,rescue above control,[7],-1.97
same,cytochrome c release ratio,[8],1.16
same,inhibition of aggregation,[9],15.4%
same,glutamate uptake change,[10],-12.2%
same,inclusion score,[11],2
same,aggregation suppression score,[12],1.67
same,parasite load remaining,[1],96.9% (inactive) and 59.4% (inactive)
same,viability,[1],74.5% and 108%
same,inhibition,[2],7.35% (inactive)
same,red/green cell ratio (normalised),[3],1.22 (inactive)
same,normalised cell number,[3]; [16],0.8
same,normalised cell number,[3]; [17],0.98
same,fold change,[4]; [18],0.887 (inactive)
same,fold change,[4]; [19],2.06
same,cell count,[4]; [20],11000
same,cell count,[4]; [21],12400
same,remaining NAD,[13],10 nM (inactive)
same,luciferase signal,[14],560 AU (inactive)
